This passage reports cytotoxicity call results from the antibiotic and cytotoxicity screens of Wong et al. (2023).

Structures are written as SMILES. The whole screen tested about 39,000 compounds, of which about 3,300 (8.5%) were called active. For the sample, actives were picked, then their nearest neighbours and some compounds at random.

The subject of the experiment is HepG2. Briefly: cytotoxicity call (relative viability < 0.9). To be noted: 10 µM.
Take `C[C@@H]1CN([C@H](C)CO)C(=O)c2c(c3ccccc3n2C)-c2ccccc2CO[C@H]1CN(C)C(=O)[C@H](C)c1ccccc1`: the cytotoxicity call was “inactive”.

As to `COc1ccc(S(=O)(=O)N(C)C[C@@H]2OCc3cnnn3CCCC(=O)N([C@H](C)CO)C[C@@H]2C)cc1`, the cytotoxicity call is “inactive”.

`COc1ccc(NC(=O)N(C)C[C@@H]2Oc3ccc(NS(C)(=O)=O)cc3CC(=O)N([C@@H](C)CO)C[C@@H]2C)cc1`: the cytotoxicity call is “inactive”.

For `Cc1ccc(S(=O)(=O)Nc2ccc3c(c2)C(=O)N([C@H](C)CO)C[C@@H](C)[C@H](CN(C)Cc2ccc(Cl)c(Cl)c2)OCCCC[C@@H](C)O3)cc1`, the cytotoxicity call was “active”.

As to `C[C@H]1CN([C@@H](C)CO)C(=O)Cc2cc(NC(=O)Nc3ccccc3)ccc2O[C@H]1CN(C)Cc1ccc(Cl)c(Cl)c1`, the cytotoxicity call was “active”.

Turning to `CC(=O)Oc1cc(OC(C)=O)c2c(c1)O[C@H](c1ccc(OC(C)=O)c(OC(C)=O)c1)[C@H](OC(C)=O)C2`, the cytotoxicity call is “inactive”.

In the case of `Cc1ccc(S(=O)(=O)Nc2ccc3c(c2)C(=O)N([C@@H](C)CO)C[C@@H](C)[C@H](CN(C)C(=O)Nc2cccc4ccccc24)OCCCC[C@H](C)O3)cc1`, the cytotoxicity call was “inactive”.

With `C[C@@H]1CN([C@H](C)CO)C(=O)c2cccc(NS(=O)(=O)c3ccccc3)c2O[C@H]1CN(C)Cc1ccc(-c2ccccc2)cc1`, the cytotoxicity call was “inactive”.

Turning to `O=C(O)CN1CCCCC1=O`, the cytotoxicity call is “inactive”.

Regarding `C[C@@H]1CN([C@H](C)CO)C(=O)c2cc(NC(=O)Cc3ccccc3)ccc2O[C@H]1CN(C)Cc1ccc(-c2ccccc2)cc1`, the cytotoxicity call is “active”.

Consider `CO[C@H]1CN(C)C(=O)c2ccc(NC(=O)C3CC3)cc2OC[C@@H](C)N(C(=O)C2CCOCC2)C[C@H]1C`, for which the cytotoxicity call is “inactive”.

Turning to `COc1ccc(S(=O)(=O)Nc2ccc3c(c2)C(=O)N([C@@H](C)CO)C[C@H](C)[C@@H](CN(C)C(=O)Nc2ccc(C(F)(F)F)cc2)OCCCC[C@@H](C)O3)cc1`, the cytotoxicity call was “active”.

In the case of `C[C@H](CO)N1C[C@H](C)[C@H](CN(C)S(=O)(=O)c2cn(C)cn2)Oc2ccc(NS(=O)(=O)c3ccc(F)cc3)cc2C1=O`, the cytotoxicity call was “inactive”.

`Cc1ccc(S(=O)(=O)Nc2ccc3c(c2)C(=O)N([C@H](C)CO)C[C@H](C)[C@H](CN(C)C(=O)c2ccccc2)OCCCC[C@@H](C)O3)cc1`: the cytotoxicity call is “inactive”.

Turning to `Cc1ccc(-c2ccc3c(c2)O[C@H](CN(C)C(=O)CN(C)C)[C@@H](C)CN([C@H](C)CO)S3(=O)=O)cc1`, the cytotoxicity call was “inactive”.

As for `CCCCCCCCc1ccc(-c2ccc(C(=O)O)cc2)cc1`, the cytotoxicity call was “inactive”.

`C[C@H](CO)N1C[C@H](C)[C@@H](CN(C)S(=O)(=O)c2cccs2)OCCCC[C@H](C)Oc2ccc(NC(=O)Cc3ccccc3)cc2C1=O`: the cytotoxicity call was “inactive”.

With `CC(C)CC#Cc1ccc2c(c1)O[C@H](CN(C)S(=O)(=O)c1cccc(F)c1)[C@H](C)CN([C@@H](C)CO)S2(=O)=O`, the cytotoxicity call is “active”.

For `C[C@@H]1CN([C@@H](C)CO)S(=O)(=O)c2ccc(C#Cc3ccncc3)cc2O[C@H]1CN(C)C(=O)C1CCOCC1`, the cytotoxicity call was “active”.

In the case of `Cc1noc(C)c1NC(=O)Nc1ccc2c(c1)C(=O)N([C@H](C)CO)C[C@@H](C)[C@H](CN(C)Cc1ccncc1)OCCCC[C@H](C)O2`, the cytotoxicity call was “inactive”.
